Compound activity from PubChem.
The list is not random: actives were taken first. Their share in the collection is about 1.9%.
HTR5A ag = counter-screen for OPRM1-OPRD1 agonists: human HTR5A agonism; activation, % at 9.3 µM; hit rate 0.61% among 340,000; HTR5A agonist assay, luminescence, cell-based; AID 504692; P47898; in the data active = activation mostly above about 9.5%, no sharp cut-off; inactive = mostly below about 7.6%
bovine MsrA act = bovine methionine sulfoxide reductase A activation | activation, % at 10.6 µM | purified bovine MsrA, absorbance read-out | AID 602163 | hit rate 0.3% among 360,000; in the data active = activation above about 7.5%
MsrA inh = inhibitors of bovine MsrA; hit rate 0.75% among 360,000; purified bovine MsrA, absorbance read-out; inhibition, % at 15.5 µM
MOR-DOR ag = agonists of human mu-delta opioid receptor heterodimerization. P35372+P41143. cells, OPRM1-OPRD1 heterodimerization, luminescence. activation, % at 9.3 µM. hit rate 0.3% among 340,000. AID 504326; in the data active = activation above about 18%
Target sequence (P35372 whole entry, looked up): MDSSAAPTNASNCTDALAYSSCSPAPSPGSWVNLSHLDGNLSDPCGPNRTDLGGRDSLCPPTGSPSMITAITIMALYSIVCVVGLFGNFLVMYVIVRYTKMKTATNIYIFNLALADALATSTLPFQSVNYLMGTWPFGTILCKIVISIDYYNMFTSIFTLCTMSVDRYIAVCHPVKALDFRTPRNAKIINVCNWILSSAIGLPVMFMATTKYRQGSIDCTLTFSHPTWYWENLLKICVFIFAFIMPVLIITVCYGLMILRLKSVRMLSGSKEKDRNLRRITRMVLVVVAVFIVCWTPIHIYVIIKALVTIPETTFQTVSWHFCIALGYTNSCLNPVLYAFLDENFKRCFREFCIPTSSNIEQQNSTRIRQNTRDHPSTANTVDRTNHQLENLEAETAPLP
Target sequence (P41143 whole entry, looked up): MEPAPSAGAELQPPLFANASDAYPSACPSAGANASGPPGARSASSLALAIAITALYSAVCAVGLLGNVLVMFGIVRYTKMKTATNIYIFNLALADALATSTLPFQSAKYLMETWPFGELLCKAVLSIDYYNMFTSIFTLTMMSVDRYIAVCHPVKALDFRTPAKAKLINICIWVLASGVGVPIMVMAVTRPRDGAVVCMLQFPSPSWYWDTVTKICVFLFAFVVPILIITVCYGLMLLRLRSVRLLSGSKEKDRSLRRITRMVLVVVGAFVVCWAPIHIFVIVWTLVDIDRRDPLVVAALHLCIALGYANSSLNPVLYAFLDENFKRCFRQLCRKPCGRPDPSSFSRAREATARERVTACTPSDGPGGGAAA
MOR-DOR inv ag = mu-delta opioid heterodimer inverse agonism | cell-based MOR-DOR heterodimer luminescence | inhibition, % at 9.3 µM | hit rate 0.21% among 340,000 | P35372+P41143; in the data active = inhibition above about 22%, passing the limit was not always enough
HTR5A inv ag = inverse agonist of human HTR5A in OPRM1-OPRD1 counter-screen | P47898 | HTR5A cell line, luminescence, inverse agonism | inhibition, % at 9.3 µM | hit rate 0.083% among 340,000; in the data active = inhibition mostly above about 23%, no sharp cut-off; inactive = mostly below about 18%
MsrA inh confirm = confirmation of bovine MsrA inhibitors | shares compounds with MsrA inh | purified bovine MsrA, absorbance read-out | inhibition, % at 15.5 µM | hit rate 41% among 2,300 | AID 651822;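 note: coupled to thioredoxin reductase with NADPH and selenocystamine and DMSO as substrate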
Hits are given with their value; - = inactive; . = no result shown. Cut-off read from the data, not from the text of the source, unless noted: active = inhibition above about 4.5%; inactive = the rest.

SMILES | HTR5A ag | bovine MsrA act | MsrA inh | MOR-DOR ag | MOR-DOR inv ag | HTR5A inv ag | MsrA inh confirm
CN(C)CCCN1C(=O)C(=O)/C(=C(/O)c2ccncc2)C1c1cccnc1 (stereo not given) | - | - | 6.6 | - | - | - | -
CCCCc1c(-c2ccccc2OC)ncn1C(C)c1ccccc1 (stereo not given) | . | . | - | . | . | . | .
CCN(CC)CCCNc1nc(N)c([N+](=O)[O-])c(NCCO)n1 | - | - | 5.1 | - | - | - | 4.9
F[B-](F)(F)COCc1ccccc1C#Cc1ccccc1 | . | . | - | . | . | . | .
CCOC(=O)C1=C(C(=O)OCC)C2N(Cc3ccc(C#N)cc3)c3ccccc3[C@@]23C[C@@H](C(=O)OC)N(S(=O)(=O)c2ccc(C)cc2)C3=N1 (stereo not given in full) | . | . | - | . | . | . | .
CCCNC1=C(N(C(C)=O)c2cccc(F)c2)C(=O)c2ccccc2C1=O | - | - | 21.6 | - | - | - | 5.0
Cc1noc(NS(=O)(=O)c2ccc(NC(=O)c3cnc4n(c3=O)CCS4)cc2)c1C | - | - | 6.9 | - | - | - | 4.6
O=C(O)c1cccc2c1C(=O)c1cc([N+](=O)[O-])cc([N+](=O)[O-])c1-2 | . | - | 5.6 | . | . | . | -
COc1ccccc1NC=C1C(=O)OC(C)(C)OC1=O | - | - | 5.5 | - | - | - | -
Nc1nc(NCc2ccccc2)nc(NCCO)c1[N+](=O)[O-] | - | - | - | - | - | - | .
Cc1ccc(CN2C(=O)C(CC(C)C)Nc3ncnc(N4CCN(c5ccccc5)CC4)c32)cc1 (stereo not given) | - | - | - | - | - | - | .
COc1ccc(/C=N/N=C2\SCC(=O)N2c2c(C)n(C)n(-c3ccccc3)c2=O)cc1OC | - | - | 5.7 | - | - | - | -
CC1(C)CC(N2CCN(CCO)CC2)=CC(=S)N1 | - | - | 5.8 | - | - | - | 6.1
CCCN1CCCCC(NC(=O)c2ccccc2OC)C1=O (stereo not given) | . | . | - | . | . | . | .
CN(C)CCCN1C(=O)C(=O)/C(=C(/O)c2ccncc2)C1c1cccc(Br)c1 (stereo not given) | - | - | - | - | - | - | .
S=c1nccc(-c2ccc3c(c2)CCO3)[nH]1 | - | - | 5.6 | - | - | - | -
CCN(CC)CCCN1C(=O)C(=O)/C(=C(/O)c2ccccc2)C1c1cc(OC)ccc1OC (stereo not given) | - | - | 19 | - | - | - | 6.4
CC(C)[C@H](NC(=O)c1ccc(Cl)cc1Cl)C(=O)N1CCC[C@H]1C(=O)NCCc1ccccc1Cl | . | . | - | . | . | . | .
COCc1cc(C)nc(N/N=C/c2ccc(-c3ccc(Cl)cc3[N+](=O)[O-])o2)c1C#N | - | - | 6.4 | - | - | - | -
O=C1CC(C(=O)Nc2ccc(Cl)cc2)S/C(=N\N=C\c2ccco2)N1 (stereo not given) | - | - | 5.6 | - | - | - | -
C=CCCC1CN(Cc2ccc(OC)cc2)S(=O)(=O)c2c(cccc2Sc2ccc(OC)c(OC)c2)O1 (stereo not given) | . | . | - | . | . | . | .
Cc1ccccc1-c1cc2c(nn1)-c1ccccc1C2=O | - | - | 5.9 | - | - | - | -
C#CCNC(=O)C[C@H]1C[C@@]2(C(=O)OC)C(=C[C@H](C3CCCC3)O[C@@H]2C)N(CCCCCCCC)C1=O | . | . | - | . | . | . | .
N#CC(=Nc1cccc(F)c1)C1=C(O)c2ccccc2C1=O | . | - | 5.2 | . | . | . | -
Cc1csc2ncc(C(=O)N3CCCc4ccccc43)c(=O)n12 | - | - | 4.7 | - | - | - | -
SMILES | HTR5A ag | bovine MsrA act | MsrA inh | MOR-DOR ag | MOR-DOR inv ag | HTR5A inv ag | MsrA inh confirm
CN1/C(=C\C(=O)COC(=O)c2ccc(O)cc2)C(C)(C)c2ccccc21 | - | - | 5.2 | - | - | - | -
CCN1CCN(S(=O)(=O)c2ccc(Cl)c(C(=O)N(C)Cc3ccc(C(C)(C)C)cc3)c2)CC1 | - | - | - | - | - | - | .
COc1cc(/C=N/Nc2ccnc(=O)[nH]2)ccc1O | - | - | 6.9 | - | - | - | 6.3
O=C(N[C@H](C(=O)N1CCC[C@H]1C(=O)NCCc1ccccc1Cl)C1CCCCC1)c1cccs1 | . | . | - | . | . | . | .
CC(=O)NC12CC3CC(C1)CC(C(=O)N1CCN(S(=O)(=O)c4ccccc4[N+](=O)[O-])CC1)(C3)C2 | - | - | - | - | - | - | .
Oc1cccc(C(O)CNCc2ccc(-c3ccccc3)cc2)c1 (stereo not given) | - | - | - | - | - | - | .
O=C(N/N=C/c1cn(-c2cccs2)nc1-c1ccccc1)c1ccccc1Br | - | - | 6.5 | - | - | - | -
COc1ccc(/C=N/N=C2/NC(=O)CC(C(=O)O)S2)cc1 (stereo not given) | - | - | 5.0 | - | - | - | -
COc1ccccc1CNc1nc(NCc2ccc3occc3c2)c2sccc2n1 | . | - | - | . | . | . | .
CN(CCc1ccccc1)C(C(=O)c1ccc2c(c1)OCO2)c1nnnn1-c1ccccc1NC(=O)OC(C)(C)C (stereo not given) | . | . | - | . | . | . | .
O=C(O)CCCNC(=O)/C(=C\C=C\c1ccccc1)NC(=O)c1ccccc1Cl | - | - | 5.8 | - | - | - | -
CN(C)c1ccc(CNC(=O)/C=C/[C@H]2O[C@@H](n3ccc(=O)[nH]c3=O)[C@H](O)[C@@H]2O)cc1 | . | - | - | . | . | . | .
Cc1ccccc1C(=O)c1cccn1CC(=O)NCc1ccccc1 | - | - | - | - | - | - | .
CC1(C)OC(C)(C)C(=N/O)/C1=N\N | . | . | - | . | . | . | .
O=c1nccc(N/N=C/c2cccc(O)c2)[nH]1 | - | - | 6.8 | - | - | - | -
CCOC(=O)N1CCN(C(=O)CCn2c(=S)[nH]c3ccccc3c2=O)CC1 | - | - | - | - | - | - | .
COC(=O)[C@@]12C[C@@H](CC(=O)NCc3ccc(C)o3)C(=O)N(CCc3ccc(OC)c(OC)c3)C1=CCC(C)(C)C2 | . | . | - | . | . | . | .
CC(=NCc1cccnc1)C1=C(O)c2ccccc2C1=O | - | - | 4.9 | - | - | - | -
Cc1ccc(-n2cc(-c3ccccc3)c3c(N4CCOCC4)ncnc32)cc1 | - | - | - | - | - | - | .
COc1ccc(NC(=O)N(C)C[C@H]2OCCCC[C@H](C)Oc3ccc(NC(=O)Nc4cccc5ccccc45)cc3C(=O)N([C@@H](C)CO)C[C@H]2C)cc1 | . | . | - | . | . | . | .
Cc1cccc(C)c1OCC(=O)OC/C(O)=C(\C#N)c1nc2ccccc2[nH]1 | - | - | - | - | - | - | .
CC1(C)CC(NC(=O)c2ccc(F)cc2)CC(C)(C)N1 | . | - | - | . | . | . | .
O=C(CC1CCCC1)N[C@@H](Cc1cccnc1)C(=O)N1CCC[C@H]1C(=O)NCCc1ccccc1Cl | . | . | - | . | . | . | .
CC(C)C[C@H](NC(=O)c1nc[nH]c1C(=O)NC1CCN(C(=O)OC(C)(C)C)CC1)C(=O)OC(C)(C)C | - | - | - | - | - | - | .
Cc1ccc(-c2ccc(/C=N/N=C3/NC(=O)C(CC(=O)O)S3)o2)c([N+](=O)[O-])c1 (stereo not given) | - | - | 5.9 | - | - | - | 6.8
SMILES | HTR5A ag | bovine MsrA act | MsrA inh | MOR-DOR ag | MOR-DOR inv ag | HTR5A inv ag | MsrA inh confirm
CC1Sc2ccc(C#N)cc2N(Cc2cccc(C(F)(F)F)c2)C1=O (stereo not given) | . | - | 5.4 | . | . | . | -
O=C(N/N=C/c1ccnc2ccccc12)c1ccccc1O | - | - | 5.6 | - | - | - | -
CC(=O)N(C)c1ccc(N=Nc2ccc3ncccc3c2)cc1 | - | - | 5.3 | - | - | - | 4.9
N#Cc1c(N)nc(SCC(=O)C23CC4CC(CC(C4)C2)C3)c(C#N)c1-c1ccc(Cl)cc1 | - | - | - | - | - | - | .
CCCCc1cc(=O)oc2cc(C)cc(OC(C)C(=O)NCc3ccccn3)c12 (stereo not given) | - | - | 6.4 | - | - | - | -
CC(=O)c1ccc(NC(=O)/C(=C\c2ccco2)NC(=O)c2ccco2)cc1 | - | - | 5.7 | - | - | - | 5.4
